Test results: PubChem BioAssay AID1159506 (National Center for Advancing Translational Sciences (NCATS), 2015)
The full ranking holds about 59,000 sequences; the median of the read-out is about -0.00055, and the lowest 2% start at about -2. Shown is part of a subset that was picked to be rich in the lowest values.

Experiment: Identification of proteins required for the processing of the EWS-FLI1 nascent transcript;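 also: robust z of luciferase light less the median z of siRNAs with the same seed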
Settings: TC32 Ewing sarcoma NR0B1-luc vs CMV-luc (EWS-FLI1 target promoter against control promoter), 48 h; screened at 20 nM (by protocol)
Method in brief: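 TC32 Ewing sarcoma cells carrying NR0B1-promoter or CMV-promoter luciferase reporters were reverse-transfected with single siRNAs at 20 nM, three per gene genome-wide. Luminescence was read after 48 h and normalized to non-targeting controls.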

Sequence	seed-corrected z-score
UCUCUGCUAACGAUAACUC against PIWIL1	-0.0232
UACACUUUCAAAAUCUCUC against ZNF845	0.844
UGAGCUACCAUAUGCUUCA against RBMY1F	-0.266
UAAUGUAACUACUUCCAUC against TM2D1	-0.144
AAGAGAUCCAGCUUCCUGC against SPEG	-0.187
ACUCCAAUCAGUACAGUCC against NUP210L	-0.264
UUUCGAAUACCAGCUAUCC against KLHL7	0.0747
UCAUUGAUUAGGUGGAUGC against RRP9	-0.724
UGCUGGGUCAGAUGUCUCC against ARHGAP9	0.0212
UGUAGUAUCUGAGUCAACC against CENPE	-2.96
UCCAUUAUCCCAAUAGACC against PGM2	-0.182
UGUCUGUUGAUGGCCAAGC against AMELX	0.157
UUACUUCAAAACGGUAUCC against ASB17	-9.19
AAAGUUGCGGAAGCUGAUG against LRP3	-2.42
UGAAUCAAAUGAUCUGACC against RAB9A	0.786
UCAGUUUGGAAUGAGGAGG against LOC345051	-0.469
AUGAGUUUAAAGUACAAAG against TBC1D3G	-0.961
UGCAGUGGACCAUUUAUGC against SUN5	-1.1
UACUGCUUCGUAUCUGUCC against PIH1D2	-2.13
UUCUUGUAGUCCUCUAGGC against FZD8	0.236
UCAGGAUAAAGAUUGUCGC against KDM4A	1.62
AGUUCACUAAGUCAAUAGC against TMEM44	-1.14
UGAGGUUAUACGUUCCCUG against KIAA1549	-0.0625

Sequence	seed-corrected z-score
UAUAUCAAAAUCCACUCGC against NDUFAF6	1.27
UAAGAAAAUAGGGAGGCCG against H1F0	0.96
UUCGGUCUCAGGACUAUUG against KAT6A	0.686
UUUGAGUCCACCACGAAGC against MYH3	-0.0465
UUCUUAGCCGCGAUGGUCU against DES	0.351
ACUUUCACAACGAUUUUCU against RPL34P34	-2.47
UCCAGCUGAACUGUCACUC against TBX10	-0.201
UUCGCCUCUUGUGCUAUCG against CFAP221	0.264
UCUGUCAUCUUUUUGGGUG against PSMD8	-4.18
UACAGUACAAGUAUGAGCU against CYB561D2	-1.33
UCUCUAACUUCGACCCUCU against C19orf68	0.527
UGCUCUGUAAUCACGGGCU against WARSP1	-1.94
UACGUACUCAUUCUUCAGG against CMC2	-0.986
AAACCUAUUAACUUCAAGC against CHKA	-0.134
ACAAUGGCAUCUUGUGGGC against CORT	0.108
AAAACUUGCACCUUCGUGU against ARMC10	-0.114
AUACGUGUUCUCAAUGAUC against RNF121	0.696
UCCUUGGACAUCAAGAGCC against C16orf91	-0.516
UUUCUGAGGAGACAACUCU against ANKRD36B	0.345
UUUAUUACAAUCCAAAAGU against HCST	0.824
AUCUCUGUAAGAUUGAUUC against ELMOD2	0.0598
UGGGUUCUCAGGAACGGGU against PNKD	1.76
UAUUCUGAGAUGCGAAGGC against SLC26A11	0.879

Sequence	seed-corrected z-score
UUAAUCGGCACAGCUGUUC against RSBN1	-0.543
UUUAUUCCCAAAGGCUCUG against PTGER1	-0.569
UCAGUUUCCUCGCCGACUC against SH3BP5L	-2.66
UUACGUAUGCACCAUUUGC against SLC35D1	0.196
AAAGAAGGAAUUGAGAUUC against RAPGEF3	0.508
AAUUAUUCGACUGACAUAG against RFC4	-2.19
AAAGCUUCCCUCAACUUGC against TAS2R9	-0.00509
AUCGCUGUAGCACUUGUGC against PKP3	-0.54
UCAGCUAACAAAGAGUCGC against STAG3	0.617
AUGUUGCCCACGUCCUUGG against RABIF	-3.06
UAAUUUCAGAGUAUGUCCG against PCDHAC2	-0.214
UAAGGUUAGGUUAGGAAUG against SH3BGRL3	-0.0213
AAGCCUAUGAUGAUCACUG against C3orf52	-0.911
AAAGUUGCUACAGCUGUCA against SH3BP5	-2.12
GUUACAUACCUUUUUCUCU against GTF2H2B	0.209
UUGGUAGGCAUCGUAGUAG against CLDN2	0.894
UCUUGUCGUAGUUCGUGGG against DUS3L	-2.02
AAAGUUGAGGGUAGCACUC against AP5B1	0.334
UUGGGUAAAAUGUCCACUC against SPATS1	-2.28
AUCGGCAAAGUAAUUCUGG against NECAB3	0.533
AUGUGGACAGCGUAGCUCC against FUT4	-0.421
UCAUAUACAGCAAACGGGC against RHOJ	-0.695
ACCGUUGUAGUCUCCAUCG against ANO1	-11.8

Sequence	seed-corrected z-score
UCUUCUUCCAGUAUAAGGC against KITLG	0.53
UCUGCUGAUAGCAAUGGGC against ZNF512B	-2.13
AUCAUUCACAGGGAGGUCC against OAZ2	1.3
UCAUUUCGCACAGCUUCCU against RARG	0.369
AAUCAUGCCCUUUUUGUGG against FPR2	-2
AGCGUAGUCAGUGUAGACC against DNAH2	0.323
AUGGUUCAAACAUAGGAUG against WNK1	-2.09
UACUGGUCAAUCGCUGUUC against CEP192	-0.996
UCAAACACGAUGGAGGUCC against SLC29A4	-0.131
UAUGAGGUAAAGUGGGAAG against LCE2A	-2.17
UCAUUGUUGAUUUGGUCUC against 3-Sep	1.43
AAUGAUAUCUGUGAUCGCC against RABGEF1	-0.242
UAUUGUAAGAAAACCCUUG against GNA13	1.07
UUUGAUCUCAUCGGUGCCC against PIAS1	-0.0672
AUGCUUAUAGUUGUUCUUC against POU1F1	-2.19
AUAGAGGUGAGGGUCAUGC against TGFBI	-2.38
UAAAUAGCAGCAUCUACUC against PPM1E	0.41
UGAACAUACAUCUUGAAUC against SRP19	0.739
UUUGUUCCUUUUCGAGUUC against CCDC127	2.99
UAUGUUAUCAGUCCAUCUG against MND1	0.573
AUCCGCAUCAGUAACAUUG against CASQ1	-0.835
UGUAUUAUGACCUUCGCUC against MORC4	-0.441
UGUAGUACACUCUUGUUCU against GOLGA8G	-0.318

Sequence	seed-corrected z-score
UUCUUUAGACUGUCCAGCG against KLHL6	-2.04
AUCUGCAUAAUGCACAUUC against SLC15A5	-2.92
UUACUGUGCUGUCUAGACC against TMEM79	1.12
UGCUUUUUCAUGGACCACC against SOD1	-3.09
UUCGAUGAAAUGAUUUUCC against ZNF418	0.719
UGCCGAGAAGUUUGGCUCC against TPBGL	-0.407
UUCUCCAUCAUGCGAAUGG against FEN1	0.188
UGUCGUUCAAGGGUCUUCC against IFNE	-0.372
ACAUCUGUCAGGGUCAUCG against NOD1	-0.0205
UAACAUACACUAGAUCGCC against FOLH1	-3.06
UUCUGGAUAACAAAGUCAC against PCDH1	0.112
UAAAUAGCAAAUUGCAUAC against DNAJB3	1.32
UUGGGUCCGAGGAACAACU against ZNF469	0.678
UGGUUAUUAAUGGUGCACC against ELF2	-2.8
UGCUAGACAAUUCCACUUC against SLX4	-1.39
AACCUUUAACUUGUGCUCC against ELAC2	0.641
UCUGCGAUCAGUACCACUG against RBBP4	0.278
AAUACCUCAACAUUGAUCC against LILRA6	0.22
UUGUGAACUACUUCUAUCC against AKNA	0.00206
UUCGGAACCGGAGAUCCCA against RIPK4	-0.395
AUAGGCUUCGUUAAUGAGC against YJEFN3	1.04
UUUCAAUCCUUCCUCCUUA against IFNA7	-0.487
AUAAGAACAACAAAUACAC against C2CD4A	0.789

Sequence	seed-corrected z-score
UCCUUGUAGAGCUUGAUGG against TOP3B	1.26
UUGGGAGUGAAAACAGAGG against OR8B2	-3.41
UUCCUCAUGAUUGUCCUCA against GABARAPL1	-0.0836
AAUGAGACGACGGAUGAAC against C19orf25	-0.471
UAUGUUCAGCUCGCAUUUC against CMAS	0.259
UGAGGUUAAAGUGAGUAGC against VIT	-0.117
UGGGUGUUCAUGACCUGCC against LMF1	-2.6
UUAGCAAGCAUCCUUUCGC against LTN1	-0.45
AACUAGAAUAAAGAAGAUG against SLC6A9	0.0838
UUCCAGCACAUAUCGACUC against TMEM8B	-2.4
UCUCUGAUGAGCAUUAAGG against ZNF26	-0.977
UUCUAGCUCACUGAAGUCC against PYGL	-0.371
AAACUCAAAAUCCCGUUGC against ZC3H10	0.108
UCUGGAUUAACGGUGGUCU against NOVA1	-3.04
UAAUCUAUCCAGGAAUUCC against TTC5	0.1
UCCGCGUAUAAAUAGGUGC against RSPH1	-0.487
ACUGCUUACACUCACAUGG against ZNF490	-4.22
AUCGCUUUGAGGUUAGAGG against SYT3	-0.878
